Source: PubChem BioAssay AID602440 (Sanford-Burnham Center for Chemical Genomics, 2012)
Among all 360,000 compounds or so, about 2,300 (0.64%) were called active. Cut-off read from the data, not from the text of the source: active = inhibition mostly above about 40% (no sharp cut-off); inactive = mostly below about 27%. The entries come from a sample that favours actives as a whole.

target: Sentrin-specific protease 8 (Homo sapiens) (UniProt Q96LD8); assay: blockers of SENP8 deneddylase activity – biochemical, fluorescence, Nedd8 protein substrate, uHTS, primary screen (AID 602440); conditions: recombinant SENP8, Nedd8 substrate fluorescence; at 20 µM; active compounds read high
Sequence (Q96LD8 whole entry, looked up): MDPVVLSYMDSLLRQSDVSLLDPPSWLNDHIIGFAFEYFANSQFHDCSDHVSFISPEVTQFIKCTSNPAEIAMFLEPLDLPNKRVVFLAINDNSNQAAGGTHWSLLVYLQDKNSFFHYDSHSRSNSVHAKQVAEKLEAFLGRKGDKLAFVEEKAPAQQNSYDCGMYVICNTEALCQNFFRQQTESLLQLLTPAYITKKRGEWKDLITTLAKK

Row | SMILES | inhibition
1 | CCCCn1c(N)c(N(CC(C)C)C(=O)c2ccc(Br)o2)c(=O)[nH]c1=O | -3.8% (inactive)
2 | COc1ccc(OC)c(NC(=O)c2ccc3c(c2)CCN3S(C)(=O)=O)c1 | 3% (inactive)
3 | Cc1cc(C)nc(N/N=C/c2ccc([N+](=O)[O-])o2)n1 | 45.8% (active)
4 | CN(C)C(=O)c1ccc(NC(=O)c2ccccc2-c2ccccc2)cc1 | 4.2% (inactive)
5 | Nc1ccc2[nH]c(=S)sc2c1 | -81.4% (inactive)
6 | CN(C)S(=O)(=O)c1ccc(C(=O)NCC2(N3CCOCC3)CCCCC2)cc1 | 5.2% (inactive)
7 | COc1ccc(C(=O)OCC(=O)Nc2cc(C)on2)cc1F | 10.9% (inactive)
8 | Cc1oc2c(C)c3oc(=O)c(CC(=O)N[C@@H](CC(C)C)C(=O)N[C@@H](Cc4ccccc4)C(=O)O)c(C)c3cc2c1C | -222% (inactive)
9 | Cc1nc2ccccc2c(=O)n1-c1ccc(NS(=O)(=O)c2ccc(F)cc2F)cc1 | 5.4% (inactive)
10 | COc1ccc(OC)c(C(O)c2nc3ccccc3n2C)c1 (stereo not drawn) | 15.4% (inactive)
11 | C/C(=N/NC(=O)c1ccc(Br)o1)c1ccc(C)o1 | -3.6% (inactive)
12 | CCOc1ccc(NCCC(=O)c2ccc3c(c2)OCO3)cc1 | 37.1% (active)
13 | Cc1ccc(N(C(=O)c2ccc(S(=O)(=O)N(C)C)cc2)C2C=CS(=O)(=O)C2)cc1 (stereo not drawn) | 9.3% (inactive)
14 | CN1CCN(/N=C2/C(=O)Nc3ccc([N+](=O)[O-])cc32)CC1 | 23.5% (inactive)
15 | CCCCn1c(N)c(N(CC(C)C)C(=O)c2ccc(-n3c(C)ccc3C)cc2)c(=O)[nH]c1=O | 1.8% (inactive)
16 | CC1(C)C2CCC1(C)C(OC(=O)c1ccc(O)cc1)C2 (stereo not drawn) | 40.5% (active)
17 | Cc1cc(NC(=O)CN2C(=O)NC(CCc3ccccc3)C2=O)no1 (stereo not drawn) | 12.2% (inactive)
18 | CC(C)CC(=O)N=C1SC2CS(=O)(=O)CC2N1CCc1ccccc1 (stereo not drawn) | 42% (active)
19 | CC(C)[C@H](NC(=O)OCc1ccccc1)C(=O)OCc1ccccc1 | 5.8% (inactive)
20 | CCn1c(O)c(N=NC2=NC(=O)CS2)c2cc(C)ccc21 | 46.9% (active)

Row | SMILES | inhibition
21 | Cc1nc(SCC(=O)c2ccccc2)c([N+](=O)[O-])[nH]1 | 41.9% (active)
22 | CCn1c(=O)cc(SCC(=O)NCCC2=CCCCC2)c2ccccc21 | -40.2% (inactive)
23 | COc1ccc(C2(C)NC(=O)N(CC(=O)c3ccc4c(c3)OCO4)C2=O)cc1 (stereo not drawn) | -8.5% (inactive)
24 | CC(=O)NS(=O)(=O)c1ccccc1 | 0.5% (inactive)
25 | O=C(NCCC1CCCCN1S(=O)(=O)c1ccccc1)C(=O)NCC1CCCO1 (stereo not drawn) | 7.7% (inactive)
26 | Cc1ccc2[nH]cc(CCCN3C(=O)c4ccccc4C3=O)c2c1 | 8.9% (inactive)
27 | O=[N+]([O-])c1ccc(N2CCN(S(=O)(=O)c3ccccc3)CC2)cc1N1CCc2ccccc2C1 | -132% (inactive)
28 | CCCCNC(=O)C[C@@H]1C[C@@]2(C(=O)OC)CC(C)(C)CC=C2N(Cc2ccco2)C1=O | 6% (inactive)
29 | CN1CCN(S(=O)(=O)c2ccc(N3CCN(c4ccccc4O)CC3)c([N+](=O)[O-])c2)CC1 | 39.2% (active)
30 | O=C1NC(=O)C2C1C(c1ccc([N+](=O)[O-])cc1)=NN2Cc1ccccc1 (stereo not drawn) | -27.9% (inactive)
31 | CC(=O)Nc1ccc(NC(=O)COc2ccc(S(=O)(=O)NC(C)c3ccccc3)cc2)cc1 (stereo not drawn) | 8.8% (inactive)
32 | CCOC(=O)N1CCN(C(=O)C[C@@H]2C[C@@]3(C(=O)OC)CC(C)(C)CC=C3N(Cc3ccco3)C2=O)CC1 | 26.3% (inactive)
33 | CCCc1cc(=O)[nH]c(SCC(=O)c2c(N)n(CC(C)C)c(=O)n(C)c2=O)n1 | 2.3% (inactive)
34 | O=C1C=C(NS(=O)(=O)c2ccccc2)C(=O)c2ccccc21 | 51.3% (active)
35 | CC(C)Cc1nnc(NC(=O)CCc2ccccc2)s1 | 2.2% (inactive)
36 | CCN=C1SC(CC(=O)Nc2ccc(C)cc2)C(=O)N1CC (stereo not drawn) | 40.5% (active)
37 | Cc1ccc2c(c1)-c1c(ssc1=S)C(C)(C)N2C(=O)CN1C(=O)c2ccccc2C1=O | 50% (active)
38 | CCOc1cc(NC(=O)c2ccccc2C(=O)O)c(OCC)cc1NC(=O)c1ccccc1F | 50.6% (active)
39 | CCOC(=O)c1c(CC(C)C)csc1/N=C/C1=C(O)CCCC1=O | -55.6% (inactive)
40 | CCCCNCCS(=O)(=O)NCc1ccccc1 | 61.4% (active)

Row | SMILES | inhibition
41 | O=C(O)CC1S/C(=N\N=C/c2ccccc2O)N(c2ccc(O)cc2)C1=O (stereo not drawn) | -14.4% (inactive)
42 | O=C(NC1CC1)C1=C[C@H](c2coc3ccccc3c2=O)C[C@H](OCCCCO)O1 | -5% (inactive)
43 | O=C(N/N=C/c1ccc(Br)o1)c1cncc(Br)c1 | -18.2% (inactive)
44 | Cc1nc(C(=O)NCc2ccccc2)sc1C1(C)CC(c2cccnc2)=NO1 (stereo not drawn) | 8.5% (inactive)
45 | COc1ccc2c(c1)c(=Cc1ccc(N(C)C)cc1)c1cc(-c3ccccc3)[n+](C)n12 | -127% (inactive)
46 | COc1ccc(CNC(=O)CN(C(=O)c2csnn2)c2cnc3ccccc3c2)cc1 | -222% (inactive)
47 | COc1cc2c(cc1OC)C(=O)NCC(C)(C)O2 | 15.5% (inactive)
48 | C=C(C)Cn1c(C)cc(C)c(S(=O)(=O)c2ccccc2C)c1=O | 20.8% (inactive)
49 | CCc1ccc(-c2nnn(Cc3nc4ccccc4s3)n2)cc1 | 14% (inactive)
50 | c1ccc(-c2c[nH]c(-c3ccccc3)c2)cc1 | -22% (inactive)
51 | COC(=O)N(C)C[C@@H]1OCc2cnnn2CCCC(=O)N([C@@H](C)CO)C[C@@H]1C | 18.6% (inactive)
52 | COc1ccc(C(=O)N2CCC(C(=O)Nc3cccc(C)c3)CC2)cc1OC | 9.3% (inactive)
53 | O=[N+]([O-])c1ccc(COc2ccccc2CN2CCOCC2)cc1 | -0.2% (inactive)
54 | Cc1cc([N+](=O)[O-])ccc1NCc1cccc([N+](=O)[O-])c1 | 29.2% (inactive)
55 | COc1cc(OC)cc(C(=O)NCC(=O)OCc2csc(-c3ccccc3)n2)c1 | 15.3% (inactive)
56 | CC(=O)NC(Cc1ccc(F)cc1)C(=O)O (stereo not drawn) | 2% (inactive)
57 | O=C(CCNC(=O)c1ccc(Br)cc1)NCC(c1ccco1)N1CCCCC1 (stereo not drawn) | 10.5% (inactive)
58 | Cc1ccc(C2=Nc3c(ccc4ccccc34)C(c3ccncc3)=NN2)cc1 | -6.5% (inactive)
